# A number with no mark means an inactive call.
# What was measured:
# Test in all cases: log2 ratio of Biotin-Ahx-Ub-VS probe labelling (fragment/DMSO); higher = less target engagement (more negative = stronger competition), active = hit call of the paper (q ≤ 0.05, log2 ratio ≤ -1)
# Settings in all cases: compound concentration: 200 uM; treatment time: 3 h
# [1] = target: T1, OTUD6B (UniProt Q8N6M0)
# T1 sequence (whole entry): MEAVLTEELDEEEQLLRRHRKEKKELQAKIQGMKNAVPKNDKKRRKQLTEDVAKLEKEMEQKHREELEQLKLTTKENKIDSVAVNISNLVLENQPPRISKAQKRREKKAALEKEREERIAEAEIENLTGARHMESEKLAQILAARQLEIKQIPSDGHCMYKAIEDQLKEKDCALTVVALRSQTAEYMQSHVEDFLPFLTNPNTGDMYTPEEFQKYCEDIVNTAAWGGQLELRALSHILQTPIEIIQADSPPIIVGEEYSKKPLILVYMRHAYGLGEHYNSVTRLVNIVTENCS
# Procedure, shortened: (§1)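 Triplicate samples of HEK293T lysate, 495 µg each, received fragment at 200 µM or vehicle for 3 h, followed by Biotin-Ahx-Ub-VS (0.5 µM final) for 1 h. After NeutrAvidin enrichment of labelled DUBs and LysC/trypsin digestion, peptides were run by diaPASEF LC-MS/MS. The values are average log2 fragment/vehicle ratios from global-median-normalised Spectronaut label-free quantities, tested by unpaired t-test on proteins having ≥2 unique peptides.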
# [2] = target: T2, OTUD7B (UniProt Q6GQQ9)
# T2 sequence (whole entry): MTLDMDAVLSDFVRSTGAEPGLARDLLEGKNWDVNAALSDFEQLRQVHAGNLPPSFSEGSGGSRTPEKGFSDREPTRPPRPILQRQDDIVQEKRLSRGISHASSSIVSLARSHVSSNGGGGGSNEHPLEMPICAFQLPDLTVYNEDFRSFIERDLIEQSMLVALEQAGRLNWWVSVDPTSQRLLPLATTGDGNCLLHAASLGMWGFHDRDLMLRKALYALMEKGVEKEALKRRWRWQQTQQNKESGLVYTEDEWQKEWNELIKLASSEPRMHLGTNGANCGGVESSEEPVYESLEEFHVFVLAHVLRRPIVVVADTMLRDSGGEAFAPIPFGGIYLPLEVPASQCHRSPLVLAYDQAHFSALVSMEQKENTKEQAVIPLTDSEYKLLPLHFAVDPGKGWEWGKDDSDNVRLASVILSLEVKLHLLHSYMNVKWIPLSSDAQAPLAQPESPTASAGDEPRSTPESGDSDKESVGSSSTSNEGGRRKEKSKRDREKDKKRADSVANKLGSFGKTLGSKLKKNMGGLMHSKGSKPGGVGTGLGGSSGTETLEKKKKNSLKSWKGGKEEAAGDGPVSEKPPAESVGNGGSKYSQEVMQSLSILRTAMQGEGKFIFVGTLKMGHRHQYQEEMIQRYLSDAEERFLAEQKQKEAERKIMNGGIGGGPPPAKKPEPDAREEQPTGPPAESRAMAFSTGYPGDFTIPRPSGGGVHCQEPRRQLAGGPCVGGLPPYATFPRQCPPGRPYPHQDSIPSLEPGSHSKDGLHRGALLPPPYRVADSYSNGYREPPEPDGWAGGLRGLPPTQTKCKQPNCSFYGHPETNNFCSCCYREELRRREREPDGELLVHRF
# Procedure, shortened: as §1
# [3] = target: PRPF8 (UniProt Q6P2Q9)
# Procedure, shortened: as §1
# [4] = target: T3, PSMD7 (UniProt P51665)
# T3 sequence (whole entry): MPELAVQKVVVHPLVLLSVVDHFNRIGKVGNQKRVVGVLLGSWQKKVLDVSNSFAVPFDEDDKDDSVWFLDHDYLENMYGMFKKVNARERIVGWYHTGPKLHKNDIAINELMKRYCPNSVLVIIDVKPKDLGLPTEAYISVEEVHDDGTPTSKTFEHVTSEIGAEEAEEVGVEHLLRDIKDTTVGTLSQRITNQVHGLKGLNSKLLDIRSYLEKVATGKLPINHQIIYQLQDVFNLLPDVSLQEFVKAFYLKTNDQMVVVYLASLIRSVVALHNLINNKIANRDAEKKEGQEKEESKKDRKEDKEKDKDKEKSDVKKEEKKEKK
# Procedure, shortened: as §1
# [5] = target: UCHL1 (UniProt P09936)
# UCHL1, sequence (P09936 whole entry, looked up): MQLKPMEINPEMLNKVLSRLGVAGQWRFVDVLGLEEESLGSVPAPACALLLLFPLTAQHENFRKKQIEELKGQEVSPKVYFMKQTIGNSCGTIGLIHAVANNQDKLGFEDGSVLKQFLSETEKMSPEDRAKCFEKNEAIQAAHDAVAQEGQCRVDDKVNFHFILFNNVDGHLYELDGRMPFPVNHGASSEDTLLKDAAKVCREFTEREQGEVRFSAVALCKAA
# Procedure, shortened: as §1
# [6] = target: T4, UCHL3 (UniProt P15374)
# T4 sequence (whole entry): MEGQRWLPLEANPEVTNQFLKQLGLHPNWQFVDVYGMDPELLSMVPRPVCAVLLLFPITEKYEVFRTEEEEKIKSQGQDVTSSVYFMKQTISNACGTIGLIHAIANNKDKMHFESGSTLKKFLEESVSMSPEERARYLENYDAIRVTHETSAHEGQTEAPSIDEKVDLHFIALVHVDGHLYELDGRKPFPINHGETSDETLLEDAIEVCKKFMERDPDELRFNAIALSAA
# Procedure, shortened: as §1
# [7] = target: T5, UCHL5 (UniProt Q9Y5K5)
# T5 sequence (whole entry): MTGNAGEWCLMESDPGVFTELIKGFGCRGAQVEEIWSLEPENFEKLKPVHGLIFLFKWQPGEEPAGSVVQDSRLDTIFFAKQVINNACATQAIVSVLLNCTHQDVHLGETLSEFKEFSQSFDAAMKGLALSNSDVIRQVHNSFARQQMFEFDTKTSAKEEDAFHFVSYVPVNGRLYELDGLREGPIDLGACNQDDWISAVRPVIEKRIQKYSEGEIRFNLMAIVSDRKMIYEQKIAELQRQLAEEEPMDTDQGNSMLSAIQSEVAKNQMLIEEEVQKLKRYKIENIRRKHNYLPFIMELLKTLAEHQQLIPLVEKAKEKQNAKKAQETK
# Procedure, shortened: as §1
# [8] = target: USP10 (UniProt Q14694)
# USP10, sequence (Q14694 whole entry): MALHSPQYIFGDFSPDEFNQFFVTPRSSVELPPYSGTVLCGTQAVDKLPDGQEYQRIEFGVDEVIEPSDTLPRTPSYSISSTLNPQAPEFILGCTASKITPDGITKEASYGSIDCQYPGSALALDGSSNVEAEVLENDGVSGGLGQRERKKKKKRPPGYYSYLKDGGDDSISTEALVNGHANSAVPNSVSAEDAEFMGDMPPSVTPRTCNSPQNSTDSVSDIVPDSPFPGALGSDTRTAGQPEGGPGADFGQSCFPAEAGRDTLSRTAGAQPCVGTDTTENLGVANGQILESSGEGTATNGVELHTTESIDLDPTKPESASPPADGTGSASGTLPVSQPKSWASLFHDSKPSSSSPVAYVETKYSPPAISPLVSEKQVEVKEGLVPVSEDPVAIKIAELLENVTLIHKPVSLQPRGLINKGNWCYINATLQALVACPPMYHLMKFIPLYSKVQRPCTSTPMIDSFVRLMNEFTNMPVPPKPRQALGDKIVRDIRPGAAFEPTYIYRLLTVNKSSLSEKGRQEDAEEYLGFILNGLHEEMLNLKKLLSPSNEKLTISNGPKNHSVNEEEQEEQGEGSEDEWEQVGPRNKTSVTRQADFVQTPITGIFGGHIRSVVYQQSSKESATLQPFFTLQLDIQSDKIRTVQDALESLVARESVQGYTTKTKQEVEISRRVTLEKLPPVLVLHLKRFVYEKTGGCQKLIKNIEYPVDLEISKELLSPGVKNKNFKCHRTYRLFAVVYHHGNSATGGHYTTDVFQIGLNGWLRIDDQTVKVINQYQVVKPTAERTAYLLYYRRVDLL
# Procedure, shortened: as §1
# [9] = target: T6, USP15 (UniProt Q9Y4E8)
# T6 sequence (whole entry): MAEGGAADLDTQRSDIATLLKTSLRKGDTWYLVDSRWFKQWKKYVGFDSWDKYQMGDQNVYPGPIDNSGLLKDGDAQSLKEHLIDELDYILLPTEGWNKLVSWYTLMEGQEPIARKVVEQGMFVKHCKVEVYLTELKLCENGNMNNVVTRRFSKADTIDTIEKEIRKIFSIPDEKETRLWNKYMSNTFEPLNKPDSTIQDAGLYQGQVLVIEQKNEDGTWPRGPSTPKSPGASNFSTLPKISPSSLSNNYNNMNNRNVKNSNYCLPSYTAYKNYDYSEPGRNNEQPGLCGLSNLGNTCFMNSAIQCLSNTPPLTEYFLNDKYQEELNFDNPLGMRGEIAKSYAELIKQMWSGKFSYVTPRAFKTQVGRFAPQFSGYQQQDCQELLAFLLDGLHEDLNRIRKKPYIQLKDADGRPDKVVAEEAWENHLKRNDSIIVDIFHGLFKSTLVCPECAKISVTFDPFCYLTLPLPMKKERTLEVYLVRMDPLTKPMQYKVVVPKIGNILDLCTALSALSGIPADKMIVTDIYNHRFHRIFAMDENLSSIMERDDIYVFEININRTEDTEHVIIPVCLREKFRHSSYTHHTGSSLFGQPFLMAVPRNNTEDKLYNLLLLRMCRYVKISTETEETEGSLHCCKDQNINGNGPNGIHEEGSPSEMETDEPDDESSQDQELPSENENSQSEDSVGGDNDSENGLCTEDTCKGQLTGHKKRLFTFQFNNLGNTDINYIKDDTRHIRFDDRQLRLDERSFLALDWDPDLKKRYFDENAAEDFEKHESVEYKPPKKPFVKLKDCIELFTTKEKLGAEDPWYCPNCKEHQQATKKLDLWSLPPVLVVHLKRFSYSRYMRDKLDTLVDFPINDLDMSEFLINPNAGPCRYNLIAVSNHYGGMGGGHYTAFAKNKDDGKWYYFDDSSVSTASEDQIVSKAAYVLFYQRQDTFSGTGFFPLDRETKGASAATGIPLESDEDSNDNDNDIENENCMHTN
# Procedure, shortened: as §1
# [10] = target: USP16 (UniProt Q9Y5T5)
# USP16, sequence (Q9Y5T5 whole entry, looked up): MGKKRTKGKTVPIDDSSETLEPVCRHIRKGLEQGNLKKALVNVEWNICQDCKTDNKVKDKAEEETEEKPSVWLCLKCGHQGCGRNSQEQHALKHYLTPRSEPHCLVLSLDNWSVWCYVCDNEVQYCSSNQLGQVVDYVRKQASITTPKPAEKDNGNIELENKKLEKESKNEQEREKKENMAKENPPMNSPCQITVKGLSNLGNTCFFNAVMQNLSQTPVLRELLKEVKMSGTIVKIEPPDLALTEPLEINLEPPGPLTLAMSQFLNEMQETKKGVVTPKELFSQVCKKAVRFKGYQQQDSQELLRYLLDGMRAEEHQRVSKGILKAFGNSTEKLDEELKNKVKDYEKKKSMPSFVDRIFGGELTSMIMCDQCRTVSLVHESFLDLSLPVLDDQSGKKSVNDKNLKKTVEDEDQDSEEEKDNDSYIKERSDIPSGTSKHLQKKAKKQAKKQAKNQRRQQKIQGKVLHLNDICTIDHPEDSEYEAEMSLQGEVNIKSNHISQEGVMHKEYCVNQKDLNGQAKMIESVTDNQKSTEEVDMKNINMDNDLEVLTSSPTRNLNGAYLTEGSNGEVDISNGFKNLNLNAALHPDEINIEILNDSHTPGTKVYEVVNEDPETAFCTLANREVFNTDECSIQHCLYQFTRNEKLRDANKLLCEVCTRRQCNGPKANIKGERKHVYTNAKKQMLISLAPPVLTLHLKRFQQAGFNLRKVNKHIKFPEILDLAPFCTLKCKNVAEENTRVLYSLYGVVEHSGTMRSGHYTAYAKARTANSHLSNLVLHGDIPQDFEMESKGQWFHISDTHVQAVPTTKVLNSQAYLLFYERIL
# Procedure, shortened: as §1
compound,measurement,setting,value
CC1CN(c2ccc(NC(=O)CCl)cc2)CC(C)O1 (stereo not given),log2 ratio of Biotin-Ahx-Ub-VS probe labelling,[1],-0.241
same,log2 ratio of Biotin-Ahx-Ub-VS probe labelling,[2],-0.313
same,log2 ratio of Biotin-Ahx-Ub-VS probe labelling,[3],0.0099
same,log2 ratio of Biotin-Ahx-Ub-VS probe labelling,[4],-0.00447
same,log2 ratio of Biotin-Ahx-Ub-VS probe labelling,[5],-1.48 (active)
same,log2 ratio of Biotin-Ahx-Ub-VS probe labelling,[6],0.00853
same,log2 ratio of Biotin-Ahx-Ub-VS probe labelling,[7],-0.366
same,log2 ratio of Biotin-Ahx-Ub-VS probe labelling,[8],-0.118
same,log2 ratio of Biotin-Ahx-Ub-VS probe labelling,[9],-0.153
same,log2 ratio of Biotin-Ahx-Ub-VS probe labelling,[10],-0.987
